Test results: PubChem BioAssay (NCATS)
Inconclusive results are not listed. A call without a number means that no potency is given here. The source made the active and inactive calls. Calls follow the shape of the dose curve; as a rule, active = well fitted inhibition curve with a large enough effect; inconclusive = small, poorly fitted or top-dose-only effect; inactive = flat fitted curve, though single readings scatter.

What follows are molecules tested against Calcium and integrin-binding protein 1 (Homo sapiens) (UniProt Q99828) (assay: Primary qHTS for Identification of Calcium Integrin Binding Protein 1 (CIB1) Competitor (AID 1508620;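 also: GST tagged CIB1 binding a fluorescein labelled alphaIIb integrin peptide tracer; top concentration of the series differs between compounds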)). Conditions: CIB1-GST / FITC-alphaIIb peptide fluorescence polarization; series mostly up to 57.7 µM.
Chain of Calcium and integrin-binding protein 1 (Homo sapiens) (Q99828 whole entry, looked up): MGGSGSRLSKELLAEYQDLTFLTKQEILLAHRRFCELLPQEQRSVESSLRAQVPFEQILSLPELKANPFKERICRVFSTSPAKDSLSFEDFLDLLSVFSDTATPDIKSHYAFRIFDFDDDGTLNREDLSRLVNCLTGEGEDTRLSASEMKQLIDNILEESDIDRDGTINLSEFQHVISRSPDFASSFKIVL
Outline: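 Fluorescence polarization competition: CIB1-GST (1 uM final) preincubated with compound 15 min at room temperature, then FITC-labeled alphaIIb peptide (100 nM final) added for another 15 min. Polarization read at Ex 480/Em 540.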

| Structure (SMILES) | activity change, negative = inhibition | Potency |
| --- | --- | --- |
| CC[C@H](/C=C/[C@@H](C)[C@H]1CC[C@H]2[C@@H]3CC=C4C[C@@H](O)CC[C@]4(C)[C@H]3CC[C@]12C)C(C)C | 1.65% [at 12.4 µM] (inactive) | – |
| O=C(OCC12OC1C=CC(OC(=O)c1ccccc1)C2O)c1ccccc1 (stereo unspecified) | – | inactive |
| CC(C)CC(=O)OC[C@H]1O[C@@](COC(=O)CC(C)C)(O[C@H]2O[C@H](CO)[C@@H](O)[C@H](O)[C@H]2O)[C@@H](OC(=O)CC(C)C)[C@@H]1OC(=O)CC(C)C | – | inactive |
| CC(=O)O[C@H](C[C@@H](C)[C@H]1C(=O)[C@H](O)[C@@]2(C)[C@@H]3CCC4C(C)(C)[C@@H](O[C@@H]5OC[C@H](O)[C@H](O)[C@H]5O)CC[C@@]45C[C@@]35CC[C@]12C)[C@@H]1OC1(C)C (stereo partly specified) | – | inactive |
| COc1ccc2c(c1O)OC[C@H]1c3ccc(O)cc3O[C@@H]21 | – | inactive |
| CC(/C=C/C1(O)C2(C)COC1(C)CC(=O)C2)O[C@@H]1O[C@H](CO)[C@@H](O)[C@H](O)[C@H]1O (stereo partly specified) | – | inactive |
| COc1ccc(C(OC2OC(CO)C(O)C(O)C2O)C(C)O)cc1 (stereo unspecified) | – | inactive |
| C/C=C/C=C/C=C/C(=O)O[C@@H]1[C@@H](OC)C2=C(C(=O)N(C(C)C(=O)O)C2)[C@@]2(C)CCCC(C)(C)[C@H]12 (stereo partly specified) | – | inactive |
| CCCn1cnc2c(NCc3ccccc3)nc(N[C@H](CC)CO)nc21 | – | inactive |
| CC1CCC2(C)C(CC(O)C(O)C23CO3)C1(C)CCC1=CC(=O)OC1O (stereo unspecified) | – | inactive |
| N#CCc1ccc(O)cc1O[C@@H]1O[C@H](CO)[C@@H](O)[C@H](O)[C@H]1O | – | inactive |
